Assay results published in the supplement of paper PMC10849652.
About 7,900 targets were measured; listed, in parts, are those with a hit and a random draw of the rest. About 0.6% of all pairs of compound and target were hits. Unmarked numbers belong to inactive results.

Legend:
Assay in all cases: log2 fold change, soluble protein after heating vs DMSO (PISA); higher = thermal stabilisation; K562 cells, 10 uM, 30 min; active = over 0.2 and 3.5 SD of the protein, either way, in both replicates (recomputed)
[1] = compound: C1=CC=C(C=C1)[C@H](COC2=CC3=C(C=C2)NC(=O)N3)NC(=O)C4=CC=CN(C4=O)CC5=CC(=C(C=C5)F)F
Method in brief: (§1)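 Soluble protein was defined as the supernatant after 21,000xg for 90 min. It came from K562 cells at 2×10^6 cells/mL given 10 μM compound for 30 min, heated in aliquots for 3 min across 48°C-58°C, pooled, and extracted in PBS with 0.5% NP-40 at 4°C, and was quantified by TMTpro 16plex LC-MS/MS with equalised channel sums. Thermal stability against control samples, from duplicates, is reported as log2 fold change.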

[2] = compound: CC1=C(SC2=C1C(=N[C@H](C3=NN=C(N32)C)CC(=O)N)C4=CC=C(C=C4)Cl)C
Method in brief: as §1

[3] = compound: CC1=C2C(=CC=C1)N=C(N(C2=O)C3=CC=CC=C3C)CN4C=NC5=C(N=CN=C54)N
Method in brief: as §1

[4] = compound: Cc1sc2c(c1C)C(c1ccc(Cl)cc1)=N[C@@H](CC(=O)OC(C)(C)C)c1nnc(C)n1-2
Method in brief: as §1

[5] = compound: c1ccc([C@@H]2C[C@H]2NC2CCNCC2)cc1
Method in brief: as §1

UniProt Q96CF2, sequence (Q96CF2 whole entry, looked up): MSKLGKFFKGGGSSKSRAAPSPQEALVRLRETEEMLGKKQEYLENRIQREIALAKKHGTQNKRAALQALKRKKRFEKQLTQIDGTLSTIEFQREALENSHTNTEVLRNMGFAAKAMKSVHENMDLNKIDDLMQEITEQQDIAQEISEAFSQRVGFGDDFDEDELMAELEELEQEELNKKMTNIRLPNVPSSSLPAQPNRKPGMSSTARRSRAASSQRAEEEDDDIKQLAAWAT
UniProt A6NHX0, sequence (A6NHX0 whole entry, looked up): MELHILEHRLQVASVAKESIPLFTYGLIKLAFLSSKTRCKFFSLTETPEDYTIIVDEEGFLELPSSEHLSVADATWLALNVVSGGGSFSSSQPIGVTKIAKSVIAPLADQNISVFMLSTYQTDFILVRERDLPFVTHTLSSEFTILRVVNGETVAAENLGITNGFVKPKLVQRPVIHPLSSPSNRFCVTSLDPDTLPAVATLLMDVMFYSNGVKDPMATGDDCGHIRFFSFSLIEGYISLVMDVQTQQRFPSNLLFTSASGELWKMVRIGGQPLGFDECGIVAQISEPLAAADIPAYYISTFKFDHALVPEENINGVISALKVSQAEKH
UniProt Q9NRR8, sequence (Q9NRR8 whole entry, looked up): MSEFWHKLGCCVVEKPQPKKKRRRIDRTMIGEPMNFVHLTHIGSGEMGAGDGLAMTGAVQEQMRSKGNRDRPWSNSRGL
UniProt Q9HAW4, sequence (Q9HAW4 whole entry, looked up): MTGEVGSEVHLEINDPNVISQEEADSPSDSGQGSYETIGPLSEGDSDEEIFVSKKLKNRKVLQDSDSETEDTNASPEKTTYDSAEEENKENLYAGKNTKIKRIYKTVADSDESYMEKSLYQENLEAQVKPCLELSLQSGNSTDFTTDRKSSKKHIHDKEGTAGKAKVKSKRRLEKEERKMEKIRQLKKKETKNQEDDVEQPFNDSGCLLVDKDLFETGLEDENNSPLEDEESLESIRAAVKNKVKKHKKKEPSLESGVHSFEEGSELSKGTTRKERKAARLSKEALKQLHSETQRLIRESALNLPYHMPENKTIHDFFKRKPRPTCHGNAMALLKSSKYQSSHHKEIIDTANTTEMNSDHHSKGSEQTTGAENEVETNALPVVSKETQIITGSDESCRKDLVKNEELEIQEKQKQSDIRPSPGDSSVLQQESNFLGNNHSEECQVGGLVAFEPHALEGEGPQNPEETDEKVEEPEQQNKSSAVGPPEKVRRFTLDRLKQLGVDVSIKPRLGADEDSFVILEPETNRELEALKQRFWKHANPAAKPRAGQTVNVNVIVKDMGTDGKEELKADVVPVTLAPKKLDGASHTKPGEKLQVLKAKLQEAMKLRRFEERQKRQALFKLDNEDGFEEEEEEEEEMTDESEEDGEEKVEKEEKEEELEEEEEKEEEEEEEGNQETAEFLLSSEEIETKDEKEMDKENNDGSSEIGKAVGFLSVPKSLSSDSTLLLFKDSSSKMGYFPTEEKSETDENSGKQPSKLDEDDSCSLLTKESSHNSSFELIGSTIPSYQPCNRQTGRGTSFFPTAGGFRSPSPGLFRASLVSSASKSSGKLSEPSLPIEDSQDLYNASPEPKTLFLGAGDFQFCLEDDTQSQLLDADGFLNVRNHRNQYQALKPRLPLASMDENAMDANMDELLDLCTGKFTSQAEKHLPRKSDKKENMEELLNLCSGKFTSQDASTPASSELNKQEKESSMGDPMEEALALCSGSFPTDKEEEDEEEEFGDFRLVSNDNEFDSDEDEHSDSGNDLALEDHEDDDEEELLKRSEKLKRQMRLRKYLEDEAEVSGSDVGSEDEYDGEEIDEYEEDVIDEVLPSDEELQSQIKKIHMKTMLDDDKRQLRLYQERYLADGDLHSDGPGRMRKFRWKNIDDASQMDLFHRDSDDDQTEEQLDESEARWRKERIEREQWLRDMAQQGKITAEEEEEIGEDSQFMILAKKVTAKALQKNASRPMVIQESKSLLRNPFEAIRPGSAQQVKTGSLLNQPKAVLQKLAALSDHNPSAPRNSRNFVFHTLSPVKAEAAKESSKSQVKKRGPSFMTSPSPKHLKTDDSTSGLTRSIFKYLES
UniProt P68400, sequence (P68400 whole entry, looked up): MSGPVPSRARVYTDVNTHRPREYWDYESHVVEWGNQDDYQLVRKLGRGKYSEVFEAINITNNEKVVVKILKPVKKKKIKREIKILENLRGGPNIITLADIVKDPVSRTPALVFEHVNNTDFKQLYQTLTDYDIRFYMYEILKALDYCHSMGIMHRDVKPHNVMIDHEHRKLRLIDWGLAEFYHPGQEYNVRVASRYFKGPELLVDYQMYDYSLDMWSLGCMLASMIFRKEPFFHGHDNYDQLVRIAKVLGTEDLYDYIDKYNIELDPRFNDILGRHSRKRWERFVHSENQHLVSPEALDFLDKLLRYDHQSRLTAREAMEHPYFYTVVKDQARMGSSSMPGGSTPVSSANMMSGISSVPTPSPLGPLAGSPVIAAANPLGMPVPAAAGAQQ
UniProt P12277, sequence (P12277 whole entry, looked up): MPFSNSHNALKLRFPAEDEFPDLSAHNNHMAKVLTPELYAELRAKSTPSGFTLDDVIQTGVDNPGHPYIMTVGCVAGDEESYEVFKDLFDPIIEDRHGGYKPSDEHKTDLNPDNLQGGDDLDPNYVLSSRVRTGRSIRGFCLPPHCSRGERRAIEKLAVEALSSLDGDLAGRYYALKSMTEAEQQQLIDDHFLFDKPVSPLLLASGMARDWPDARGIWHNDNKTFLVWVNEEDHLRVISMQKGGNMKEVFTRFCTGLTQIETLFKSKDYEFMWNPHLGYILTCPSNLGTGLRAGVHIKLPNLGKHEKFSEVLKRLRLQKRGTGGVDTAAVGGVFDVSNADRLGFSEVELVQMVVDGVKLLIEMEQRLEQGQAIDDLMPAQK
UniProt Q8N684, sequence (Q8N684 whole entry, looked up): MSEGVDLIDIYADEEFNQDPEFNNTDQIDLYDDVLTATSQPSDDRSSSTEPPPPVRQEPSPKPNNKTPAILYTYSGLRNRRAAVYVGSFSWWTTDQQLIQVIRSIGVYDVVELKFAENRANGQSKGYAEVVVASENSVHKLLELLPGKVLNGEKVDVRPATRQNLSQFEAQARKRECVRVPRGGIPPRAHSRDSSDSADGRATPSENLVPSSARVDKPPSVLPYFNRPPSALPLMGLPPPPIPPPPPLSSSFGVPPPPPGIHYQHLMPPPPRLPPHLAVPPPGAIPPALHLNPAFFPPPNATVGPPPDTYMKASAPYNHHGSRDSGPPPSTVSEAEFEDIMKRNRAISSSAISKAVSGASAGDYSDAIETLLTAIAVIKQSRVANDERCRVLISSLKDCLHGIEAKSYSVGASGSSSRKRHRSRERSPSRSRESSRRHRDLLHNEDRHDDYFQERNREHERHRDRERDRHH
UniProt Q9Y6K0, sequence (Q9Y6K0 whole entry, looked up): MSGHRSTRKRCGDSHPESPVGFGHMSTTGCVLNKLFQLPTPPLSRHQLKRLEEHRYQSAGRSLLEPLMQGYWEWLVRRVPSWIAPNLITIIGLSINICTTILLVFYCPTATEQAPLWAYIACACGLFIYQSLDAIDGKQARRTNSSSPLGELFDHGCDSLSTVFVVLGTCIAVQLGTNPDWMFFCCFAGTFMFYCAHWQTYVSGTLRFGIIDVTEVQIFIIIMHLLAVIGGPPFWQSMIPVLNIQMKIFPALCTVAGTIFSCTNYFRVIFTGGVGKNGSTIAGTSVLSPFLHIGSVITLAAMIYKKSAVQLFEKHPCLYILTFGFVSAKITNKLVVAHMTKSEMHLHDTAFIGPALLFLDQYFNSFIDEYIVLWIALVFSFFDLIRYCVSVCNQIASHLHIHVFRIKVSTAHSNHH
UniProt P48509, sequence (P48509 whole entry, looked up): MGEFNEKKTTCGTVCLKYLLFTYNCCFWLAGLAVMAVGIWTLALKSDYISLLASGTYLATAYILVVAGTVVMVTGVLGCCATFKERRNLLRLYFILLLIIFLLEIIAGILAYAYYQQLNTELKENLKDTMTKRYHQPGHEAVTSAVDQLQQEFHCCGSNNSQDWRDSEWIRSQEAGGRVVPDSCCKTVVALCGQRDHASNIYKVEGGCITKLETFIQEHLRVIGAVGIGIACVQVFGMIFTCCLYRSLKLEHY
UniProt Q8N4Q1, sequence (Q8N4Q1 whole entry, looked up): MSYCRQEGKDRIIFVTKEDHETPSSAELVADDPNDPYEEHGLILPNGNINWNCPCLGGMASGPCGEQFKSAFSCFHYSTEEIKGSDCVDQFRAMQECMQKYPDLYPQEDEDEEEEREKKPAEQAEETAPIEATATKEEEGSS
UniProt Q99439, sequence (Q99439 whole entry, looked up): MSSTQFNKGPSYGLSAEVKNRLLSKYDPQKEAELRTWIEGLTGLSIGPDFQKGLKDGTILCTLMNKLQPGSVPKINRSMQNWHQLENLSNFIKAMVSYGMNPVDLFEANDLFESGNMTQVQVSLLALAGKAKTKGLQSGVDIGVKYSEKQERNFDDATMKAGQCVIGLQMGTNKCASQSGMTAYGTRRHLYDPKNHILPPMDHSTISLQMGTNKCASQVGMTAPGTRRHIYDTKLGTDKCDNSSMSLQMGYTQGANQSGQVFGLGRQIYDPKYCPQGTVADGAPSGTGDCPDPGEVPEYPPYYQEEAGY
UniProt Q9Y6H1, sequence (Q9Y6H1 whole entry, looked up): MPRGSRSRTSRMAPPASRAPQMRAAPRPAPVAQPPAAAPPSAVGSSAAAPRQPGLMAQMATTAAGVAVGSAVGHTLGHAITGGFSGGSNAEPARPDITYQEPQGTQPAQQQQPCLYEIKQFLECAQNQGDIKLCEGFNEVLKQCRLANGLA
UniProt P16152, sequence (P16152 whole entry, looked up): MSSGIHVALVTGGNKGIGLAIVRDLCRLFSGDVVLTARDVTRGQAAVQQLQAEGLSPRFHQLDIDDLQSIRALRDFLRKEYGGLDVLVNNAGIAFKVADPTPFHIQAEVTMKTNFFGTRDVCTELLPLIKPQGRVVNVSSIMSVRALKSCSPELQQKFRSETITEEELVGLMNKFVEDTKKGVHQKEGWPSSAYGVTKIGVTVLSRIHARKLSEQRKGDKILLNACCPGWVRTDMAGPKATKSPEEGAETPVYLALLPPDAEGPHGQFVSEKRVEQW
UniProt P14854, sequence (P14854 whole entry, looked up): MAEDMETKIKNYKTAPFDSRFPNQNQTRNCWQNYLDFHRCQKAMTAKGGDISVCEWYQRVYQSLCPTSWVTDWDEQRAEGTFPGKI

Target | log2 fold change [1] | log2 fold change [2] | log2 fold change [3] | log2 fold change [4] | log2 fold change [5]
CNOT4 isoform 6 (UniProt O95628) | -0.019 | 0.012 | 0.068 | -0.01 | 0.018
CAMK2G isoform 6 (UniProt Q13555) | -0.017 | 0.054 | 0.044 | 0.096 | -0.021
CRLF3 (UniProt Q8IUI8) | -0.03 | 0.045 | 0.087 | 0.088 | -0.036
CHCHD2 (UniProt Q9Y6H1) | -0.016 | 0.082 | -0.007 | -0.065 | -0.011
CHAMP1 (UniProt Q96JM3) | -0.073 | 0.044 | 0.022 | -0.051 | -0.006
COQ7 (UniProt Q99807) | -0.038 | 0.016 | 0.029 | 0.014 | 0.048
CPT1A (UniProt P50416) | 0.095 | 0.011 | 0.125 | -0.022 | -0.118
CA1 (UniProt P00915) | -0.007 | 0.039 | 0.019 | 0.007 | 0.018
CSNK1A1 isoform 3 (UniProt P48729) | -0.061 | – | – | – | –
CASTOR2 (UniProt A6NHX0) | 0.056 | 0.078 | 0.039 | -0.065 | -0.016
CHMP4B (UniProt Q9H444) | -0.015 | -0.004 | 0.031 | 0.056 | 0.054
CSTF3 (UniProt Q12996) | -0.005 | 0.064 | -0.007 | 0.03 | -0.016
CLCN3 isoform 2 (UniProt P51790) | 0.044 | -0.006 | -0.014 | -0.021 | 0.013
CLSPN (UniProt Q9HAW4) | 0.002 | -0.009 | -0.043 | -0.004 | 0.036
CLN3 (UniProt Q13286) | 0.005 | -0.032 | -0.315 | -0.119 | 0.087
CRTC3 (UniProt Q6UUV7) | -0.083 | 0.044 | -0.065 | 0.004 | 0.034
CASP7 isoform 3 (UniProt P55210) | 0.12 | – | – | – | –
CTBS (UniProt Q01459) | 0.082 | -0.002 | 0.014 | -0.019 | -0.006
CCAR2 isoform 2 (UniProt Q8N163) | -0.057 | -0.014 | 0.079 | -0.089 | 0.011
CKB (UniProt P12277) | -0.1 | 0.01 | 0.038 | -0.022 | -0.118
CD55 isoform 7 (UniProt P08174) | 0.026 | -0.058 | -0.009 | -0.066 | -0.049
CELF2 isoform 3 (UniProt O95319) | -0.005 | 0.119 | 0.013 | 0.071 | -0.014
CDC42BPB (UniProt Q9Y5S2) | -0.114 | -0.031 | 0.009 | 0.025 | -0.004
COX7B (UniProt P24311) | -0.003 | 0.001 | 0.063 | -0.018 | 0.018
CHMP4C (UniProt Q96CF2) | -0.002 | 0.169 | 0.045 | 0.051 | 0.03
CMTR1 (UniProt Q8N1G2) | -0.008 | 0.033 | 0.07 | -0.009 | -0.04
CORO2A (UniProt Q92828) | -0.057 | -0.041 | 0.061 | 0.045 | 0.071
CD68 (UniProt P34810) | 0.021 | – | – | – | –

Target | log2 fold change [1] | log2 fold change [2] | log2 fold change [3] | log2 fold change [4] | log2 fold change [5]
CSNK2A1 (UniProt P68400) | 0.018 | 0.033 | 0.018 | -0.008 | 0.02
CETN3 (UniProt O15182) | 0.019 | -0.055 | 0.109 | 0.008 | -0.014
CEPT1 (UniProt Q9Y6K0) | -0.064 | 0.105 | 0.074 | -0.121 | -0.054
CDK9 isoform 2 (UniProt P50750) | -0.007 | -0.03 | 0 | 0.089 | 0
CRK (UniProt P46108) | 0 | 0.013 | 0.005 | 0.028 | -0.01
CS (UniProt F8VU34) | -0.03 | – | – | – | –
CIT isoform 4 (UniProt O14578) | -0.055 | 0.002 | 0.001 | -0.011 | 0.009
CDC42SE1 (UniProt Q9NRR8) | -0.151 | 0.016 | 0.088 | -0.076 | -0.007
CCNB1 (UniProt P14635) | -0.004 | 0.036 | 0.015 | -0.007 | 0.026
CBR1 (UniProt P16152) | -0.009 | 0.015 | 0.01 | -0.028 | -0.037
CHCHD4 isoform 2 (UniProt Q8N4Q1) | 0.08 | 0.205 | -0.006 | -0.489 (active) | -0.113
CD151 (UniProt P48509) | -0.126 | 0.049 | 0.031 | -0.046 | 0.101
CD81 (UniProt P60033) | -0.083 | -0.013 | -0.035 | 0.03 | 0.109
CLPTM1L (UniProt G5E9Z2) | -0.22 | 0.148 | -0.012 | -0.07 | -0.1
CHD4 isoform 2 (UniProt Q14839) | -0.065 | 0 | 0.021 | 0.049 | 0.032
CLN8 (UniProt Q9UBY8) | 0.121 | 0.042 | -0.067 | 0.043 | -0.057
CNN2 (UniProt Q99439) | -0.061 | 0.011 | 0.039 | 0.007 | 0.01
CSE1L (UniProt P55060) | -0.024 | 0.063 | 0.033 | -0.028 | -0.009
CCNDBP1 (UniProt O95273) | 0.023 | -0.118 | 0.182 | 0.007 | 0.047
COPS4 (UniProt Q9BT78) | 0.04 | 0.023 | 0.016 | -0.01 | -0.011
CNTN4 (UniProt Q8IWV2) | 0.093 | 0.154 | 0.103 | -0.075 | -0.106
COX6B1 (UniProt P14854) | 0.007 | 0.141 | 0.003 | -0.153 | -0.054
CLINT1 isoform 3 (UniProt Q14677) | 0.053 | -0.039 | -0.01 | 0.046 | 0.044
CPSF7 isoform 3 (UniProt Q8N684) | 0.007 | 0.013 | -0.012 | 0.017 | -0.013
CENPE (UniProt Q02224) | -0.005 | -0.139 | 0.049 | -0.001 | -0.362
CAMKK2 (UniProt Q96RR4) | -0.047 | 0.388 | 0.023 | 0.019 | 0.149
CCDC9 (UniProt Q9Y3X0) | -0.019 | -0.012 | -0.118 | 0.091 | 0.041
